Data on five compounds can be found in PubChem BioAssay.

Calls of active or inactive are those of the source. Unless noted, the rule behind the calls is not given here.

Assay [1] in a line: compounds binding Alexa647 anti-His antibody – biochemical, small-molecule microarray, 635 nm fluorescence, artefact control for SMM control protein annotation, primary screen (AID 1128).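 Note: score merges feature fluorescence with signal-to-noise for each printed compound spot.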 The note with it: higher = more signal.
The subject of assay [2] is Human papillomavirus type 1a E7 protein (residues 1-88). Kind of assay: HPV1a E7 small-molecule binders, primary screen, biochemical, small-molecule microarray, residues 1-88, 635 nm (AID 1129). The note with it: small-molecule microarray binding, fluorescence 635 nm; higher = more signal.
Assay [3] concerns the target Focal adhesion kinase 1 (Homo sapiens) (UniProt Q05397). Kind of assay: PTK2 protein binding on printed compound slides – biochemical, small-molecule microarray, 635/667 nm fluorescence, BSA, DTT, primary screen (AID 1130).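 Note: composite of spot emission at 667 nm and signal to noise over triplicate slides.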 The note with it: 635 nm fluorescence, higher = more signal.
In assay [4] the test system is Fibrinogen (Alexa647-labelled). Kind of assay: Alexa647-fibrinogen binding to printed small molecules – biochemical, small-molecule microarray, 635/667 nm fluorescence, artefact control for SMM control-protein annotation, profiling panel (AID 1131).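 Note: z-score merges 667 nm fluorescence with per-spot signal-to-noise over triplicate slides.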 The note with it: fibrinogen-A647 binding fluorescence, higher = more signal.
The target of assay [5] is Follistatin (Homo sapiens) (UniProt P19883). Kind of assay: FST protein binding to printed compounds – biochemical, small-molecule microarray, 635/667 nm fluorescence, primary screen (AID 1132). The note with it: 635 nm fluorescence, higher = more signal.
Chain of Follistatin (Homo sapiens) (P19883 whole entry, looked up): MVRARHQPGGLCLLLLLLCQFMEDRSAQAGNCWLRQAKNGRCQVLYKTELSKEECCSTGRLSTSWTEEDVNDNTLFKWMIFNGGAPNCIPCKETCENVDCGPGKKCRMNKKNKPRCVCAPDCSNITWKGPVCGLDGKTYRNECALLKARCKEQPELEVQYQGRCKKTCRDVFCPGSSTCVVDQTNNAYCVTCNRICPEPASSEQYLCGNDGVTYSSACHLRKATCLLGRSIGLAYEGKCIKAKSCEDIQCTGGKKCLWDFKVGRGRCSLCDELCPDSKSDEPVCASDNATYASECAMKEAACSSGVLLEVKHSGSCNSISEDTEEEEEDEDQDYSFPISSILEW
The target in assay [6] is Fibroblast growth factor 2 (Homo sapiens) (UniProt P09038). Kind of assay: basic fibroblast growth factor binding to printed compounds – biochemical, small-molecule microarray, 635/667 nm fluorescence, primary screen (AID 1133). The note with it: FGF2, fluorescence 635/667, higher = more signal.
Chain of Fibroblast growth factor 2 (Homo sapiens) (P09038 whole entry, looked up): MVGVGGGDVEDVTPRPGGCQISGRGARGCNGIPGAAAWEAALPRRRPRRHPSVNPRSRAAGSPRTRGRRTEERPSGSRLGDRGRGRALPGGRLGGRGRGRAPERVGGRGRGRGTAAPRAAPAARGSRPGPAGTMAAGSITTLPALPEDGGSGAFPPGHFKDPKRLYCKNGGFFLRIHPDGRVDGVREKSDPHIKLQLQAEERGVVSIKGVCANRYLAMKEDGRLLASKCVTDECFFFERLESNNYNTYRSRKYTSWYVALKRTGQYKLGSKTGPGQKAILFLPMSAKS
Assay [7] can be described thus: JC-1 mitochondrial potential readout, lung cancer cells – cell-based, A549, JC-1 fluorescence, basal, 24 h, 100 nL, profiling panel (AID 1138).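 Note: A549 lung adenocarcinoma cells under basal conditions with no added stimulus; test concentration not given here.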 The note with it: higher = more signal.
Assay [8] deals with Lefty1. Kind of assay: Lefty1 protein binding to printed compounds – biochemical, small-molecule microarray, 635/667 nm fluorescence, primary screen (AID 1139). The note with it: fluorescence 635/667, higher = more signal.
Assay [9] concerns wheat germ agglutinin (Triticum aestivum), Alexa647-labelled. Kind of assay: Alexa647-WGA lectin binding to printed small molecules – biochemical, small-molecule microarray, 635/667 nm fluorescence, artefact control for SMM control-protein annotation, profiling panel (AID 1140).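 Note: score merges 667 nm feature emission with signal to noise over triplicate slides.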 The note with it: WGA-A647 binding, 635 nm fluorescence, higher = more signal.
Assay [10] deals with Luciferin 4-monooxygenase (Photinus pyralis) (UniProt P08659). Kind of assay: inhibition of purified Photinus pyralis luciferase – biochemical, luminescence, purified enzyme, 2006 set, primary screen (AID 1141).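 Note: cell-free assay with purified firefly luciferase at 100 ng per well in PBS; test concentration not given here.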 The note with it: purified firefly luciferase, SteadyGlo luminescence, 30 min; higher = more signal, called active from +8 up or from −8 down.
Chain of Luciferin 4-monooxygenase (Photinus pyralis) (P08659 whole entry, looked up): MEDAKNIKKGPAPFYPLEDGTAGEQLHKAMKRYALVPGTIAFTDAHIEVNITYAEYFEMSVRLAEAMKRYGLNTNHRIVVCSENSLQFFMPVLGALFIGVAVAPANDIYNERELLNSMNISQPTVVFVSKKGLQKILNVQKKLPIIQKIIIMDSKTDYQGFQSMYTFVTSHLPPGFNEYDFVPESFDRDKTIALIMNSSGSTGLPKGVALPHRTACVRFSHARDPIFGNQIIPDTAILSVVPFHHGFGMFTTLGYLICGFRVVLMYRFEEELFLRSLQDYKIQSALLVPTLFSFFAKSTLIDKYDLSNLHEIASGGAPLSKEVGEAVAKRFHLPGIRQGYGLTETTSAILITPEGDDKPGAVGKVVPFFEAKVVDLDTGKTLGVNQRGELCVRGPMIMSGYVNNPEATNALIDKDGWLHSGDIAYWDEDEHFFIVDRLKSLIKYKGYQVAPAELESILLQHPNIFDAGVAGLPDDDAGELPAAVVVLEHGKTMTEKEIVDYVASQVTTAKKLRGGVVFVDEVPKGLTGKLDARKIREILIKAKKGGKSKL
The test system of assay [11] is Wnt5a (protein binding on small-molecule microarray). Kind of assay: small molecules binding Wnt5a protein – biophysical, small-molecule microarray, 635/667 nm fluorescence, primary screen (AID 1142).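 Note: fluorescence read at 667 nm with signal to noise per printed feature.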 The note with it: 635 nm fluorescence, higher = more signal.
Assay [12] can be described thus: ATP-based viability of Huh7 replicon cells – cell-based, CellTiter-Glo luminescence, basal, 48 h, cytotoxicity control for HCV replication inhibitor project, primary screen (AID 1143).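 Note: Huh7 hepatoma cells carrying a hepatitis C replication reporter with no stimulus; test concentration not given here.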 The note with it: higher = more signal, called active from +8 up or from −8 down. A general note: Replicon systems follow genome replication, usually without infectious particles.
Assay [13] in a line: Pseudomonas biofilm growth suppression – PAO1 strain, BacTiter-Glo luminescence, LB-PBS, primary screen (AID 1144). The note with it: P. aeruginosa PAO1 biofilm, 12 h, higher = more signal.
The nature of assay [14]: basal CRE-LacZ reporter activity in PC12 – cell-based, unstimulated, primary screen (AID 1145). The note with it: no forskolin, luminescence, 4.5 h, higher = more signal, called active from +8 up or from −8 down.
Assay [15] is described as follows: forskolin-driven CRE-LacZ activity in PC12 – cell-based, CRE-LacZ reporter, forskolin-stimulated, primary screen (AID 1146).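 Note: PC12 cells with 6xCRE LacZ reporter stimulated by forskolin 10 µM; beta-galactosidase reporter signal reflecting CREB driven transcription.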 The note with it: luminescence, 4.5 h, higher = more signal, called active from +8 up or from −8 down.
Assay [16] has as its target Streptavidin (Streptomyces avidinii) (UniProt P22629). Kind of assay: compounds binding control protein streptavidin – biophysical, small-molecule microarray, 635/667 nm fluorescence, artefact control for SMM compound annotation, primary screen (AID 1147).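 Note: signal reflects streptavidin binding to arrayed compounds as a control protein.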 The note with it: higher = more signal.
Assay [17] can be described thus: probe aInhba binding on compound microarray – biochemical, small-molecule microarray, 635/667 nm fluorescence, primary screen (AID 1148).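 Note: score merges 667nm spot fluorescence with signal-to-noise for antibody binding to printed compounds.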 The note with it: higher = more signal.
In assay [18] the target is Torsin-1A (Homo sapiens) (UniProt O14656). Kind of assay: TOR1A wild-type binding on microarray – cell lysate, small-molecule microarray, lysate, 635/667 nm, primary screen (AID 1149). The note with it: COS7 hTOR1A-WT lysate, 635 nm fluorescence, higher = more signal.
Chain of Torsin-1A (Homo sapiens) (O14656 whole entry, looked up): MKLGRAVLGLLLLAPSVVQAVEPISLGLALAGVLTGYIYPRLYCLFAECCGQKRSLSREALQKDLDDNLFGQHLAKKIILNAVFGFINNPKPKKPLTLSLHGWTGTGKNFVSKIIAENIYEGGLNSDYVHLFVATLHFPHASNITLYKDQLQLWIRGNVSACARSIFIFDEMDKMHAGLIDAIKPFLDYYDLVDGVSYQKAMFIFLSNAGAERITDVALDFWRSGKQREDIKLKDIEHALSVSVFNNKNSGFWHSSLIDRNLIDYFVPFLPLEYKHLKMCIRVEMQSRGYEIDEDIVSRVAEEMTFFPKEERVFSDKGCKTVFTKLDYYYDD
For assay [19] the target is unchanged. Kind of assay: torsin A mutant lysate binding on microarrays – cell lysate, small-molecule microarray, COS7 lysate, 635/667 nm fluorescence, primary screen (AID 1150).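 Note: score pools 667 nm emission and signal to noise measuring lysate protein binding.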 The note with it: COS7 hTOR1A mutant lysate, 635 nm fluorescence, higher = more signal.
Assay [20] deals with Sonic hedgehog protein (Shh). Kind of assay: Sonic hedgehog microarray binding compounds – biochemical, small-molecule microarray, 635/667 nm fluorescence, primary screen (AID 1151).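 Note: Shh protein binding to compounds spotted on small-molecule microarray slides; score combines spot fluorescence intensity with signal-to-noise across triplicate slides.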 The note with it: 635 nm fluorescence, higher = more signal.

Chain of Focal adhesion kinase 1 (Homo sapiens) (Q05397 whole entry, looked up): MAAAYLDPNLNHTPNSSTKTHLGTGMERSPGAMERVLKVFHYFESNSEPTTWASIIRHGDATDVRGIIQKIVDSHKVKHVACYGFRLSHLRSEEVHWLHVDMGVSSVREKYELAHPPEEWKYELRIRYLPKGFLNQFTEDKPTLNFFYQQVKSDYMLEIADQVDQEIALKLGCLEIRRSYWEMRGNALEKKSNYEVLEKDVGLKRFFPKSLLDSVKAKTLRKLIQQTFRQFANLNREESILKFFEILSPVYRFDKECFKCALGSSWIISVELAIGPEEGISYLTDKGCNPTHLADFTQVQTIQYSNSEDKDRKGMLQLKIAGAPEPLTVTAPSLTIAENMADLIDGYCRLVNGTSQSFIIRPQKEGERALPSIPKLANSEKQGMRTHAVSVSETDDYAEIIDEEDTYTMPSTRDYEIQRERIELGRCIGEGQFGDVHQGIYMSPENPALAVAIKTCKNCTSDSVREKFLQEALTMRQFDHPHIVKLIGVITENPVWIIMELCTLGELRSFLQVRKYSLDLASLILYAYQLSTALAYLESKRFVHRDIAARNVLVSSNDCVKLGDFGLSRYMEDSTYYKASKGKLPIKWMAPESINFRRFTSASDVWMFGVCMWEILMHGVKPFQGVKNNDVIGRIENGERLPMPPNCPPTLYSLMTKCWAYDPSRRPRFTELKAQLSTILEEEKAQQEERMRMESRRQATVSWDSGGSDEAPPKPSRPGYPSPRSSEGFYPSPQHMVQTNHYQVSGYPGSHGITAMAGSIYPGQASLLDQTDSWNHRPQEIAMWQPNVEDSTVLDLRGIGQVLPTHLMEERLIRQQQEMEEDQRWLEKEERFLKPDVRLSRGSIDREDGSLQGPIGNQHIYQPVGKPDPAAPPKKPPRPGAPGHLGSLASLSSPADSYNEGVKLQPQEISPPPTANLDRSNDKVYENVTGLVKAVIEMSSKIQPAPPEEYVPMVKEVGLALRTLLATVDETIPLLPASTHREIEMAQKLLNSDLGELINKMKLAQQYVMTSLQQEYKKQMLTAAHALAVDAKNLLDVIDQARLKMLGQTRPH
Chain of Streptavidin (Streptomyces avidinii) (P22629 whole entry, looked up): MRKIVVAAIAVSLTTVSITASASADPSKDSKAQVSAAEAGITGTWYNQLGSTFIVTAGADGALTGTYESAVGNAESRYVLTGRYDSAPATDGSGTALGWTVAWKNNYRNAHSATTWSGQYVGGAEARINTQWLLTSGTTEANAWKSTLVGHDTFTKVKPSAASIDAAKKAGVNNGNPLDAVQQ

As to `NC(N)=NCc1cn(CCc2c[nH]c3ccccc23)nn1`, the composite z-score is 2 in assay [1]; 0.599 in [2]; 0.0313 in assay [3]; 0.367 in [4]; 0.832 in assay [5]; 1.07 in [6]. Moreover, the composite z-score was 1.05 in assay [8]; 0.0932 in assay [9]; 0.131 in assay [11]; 0.294 in [16]; 0.0275 in [17]; 0.607 in assay [18]. The composite z-score in assay [19] amounted to 0.734; in assay [20], 1.54. The z-score was 0.0134 in assay [7]; -0.813 (inactive) in assay [10]; -0.343 (inactive) in [12]; 0.845 (inactive) in assay [13]; -0.0989 (inactive) in [14]; 0.0771 (inactive) in assay [15].

For `Cc1ccc(S[C@]2(C(=O)NC3CC3)CC(=O)N(Cc3ccccc3Cl)[C@@H]2c2ccc(CO)cc2I)cc1`, the composite z-score in assay [1] is 2.99; in assay [2] it was 1.05; in [3], 1.31; in assay [4], 0.811; in [5] it was 1.45; in [6], 1.67. Moreover, the composite z-score in assay [8] worked out at 0.101; in assay [9], 0.277; in [11], 1.3; in assay [16], 0.163; in assay [17] it was 0.0471; in [18], 0.765. Besides, the composite z-score stood at 1.01 in assay [19] and 1.67 in assay [20]. Also, the z-score in assay [7] was 0.677; in assay [10] it was 0.352 (inactive); in assay [12], -1.5 (inactive); in assay [13], -0.637 (inactive); in [14], 0.145 (inactive); in assay [15], 1.13 (inactive).

Turning to `CCOc1cc(C(O)C2C=CC3C(=O)N(C)C(=O)C3N2N2CCCCC2)ccc1O` (stereo not given), the composite z-score in [1] is 1; in [2], -0.158; in assay [3], 0.125; in assay [4], 0.498; in assay [5], 0.746; in assay [6], 0.1. Moreover, the composite z-score in assay [8] was 0.192; in assay [9], 0.335; in assay [11], 0.194; in assay [16], 0.3; in [17], -0.137; in assay [18], 0.28. In addition, the values for the composite z-score in assay [19] and in assay [20] were 0.221 and 0.0937, respectively. In addition, the z-score in assay [7] is -0.634; in [10], -0.906 (inactive); in assay [12], 0.862 (inactive); in assay [13], -0.401 (inactive); in [14], 0.433 (inactive); in assay [15], -0.499 (inactive).

For the compound `CC(C)(C)OC(=O)CC[C@]1(C(=O)O)N=C(c2ccc(OCCCO)cc2)O[C@H]1c1ccccc1`, the composite z-score is 0.548 in assay [1]; 0.611 in [2]; 0.0043 in [3]; 0.284 in assay [4]; 0.329 in assay [5]; -0.236 in [6]. In addition, the composite z-score in assay [8] is 0.0766; in assay [9], 0.247; in [11], -0.221; in assay [16], 0.235; in assay [17] it was -0.102; in assay [18], -0.272. In addition, the composite z-score in assay [19] is 0.113; in assay [20] it was -0.899. The z-score in assay [7] is -0.132; in [10], 0.476 (inactive); in [12], -1.48 (inactive); in [13] it was -0.278 (inactive); in [14] it was -0.986 (inactive); in assay [15], -0.72 (inactive).

On to `COc1ccc([Si](C)(C)[C@@H]2[C@@H](CC(=O)N3CCC[C@H]3CO)O[C@]3(C(=O)N(Cc4ccc(N5C(=O)c6cccc7cccc5c67)cc4)c4ccccc43)[C@H]2C)cc1`, for which the composite z-score is 1.96 in assay [1]; 1.2 in [2]; 0.566 in assay [3]; 0.759 in assay [4]; 1.1 in assay [5]; 1.54 in [6]. Further, the composite z-score in assay [8] was 1.2; in assay [9] it was 0.719; in [11], 0.761; in assay [16], 0.0541; in assay [17], 0.0184; in [18], 0.344. In addition, the results for the composite z-score in [19] and in [20] were 0.72 and 2.06, respectively. The z-score in [7] was -0.438; in [10], 0.508 (inactive); in assay [12] it was -4.78 (inactive); in assay [13], -0.489 (inactive); in assay [14], 0.995 (inactive); in [15] it was -0.0202 (inactive).
